# The list is not random: actives were taken first. Their share in the collection is about 1.3%.
# 3CLpro inhibitor: SARS-CoV 3CLpro protease inhibitors, primary screen, biochemical, quenched FRET | Replicase polyprotein 1ab (Severe acute respiratory syndrome coronavirus), P0C6X7 | recombinant SARS-CoV 3CLpro, quenched FRET peptide cleavage | inhibition, % at 6 µM | 0.14% of 290,000 active | AID 1706, 2009; in the data active = inhibition above about 12%
# MazEF act: activators of E. coli MazEF toxin-antitoxin RNase, primary screen, biochemical, fluorescence, uHTS. activation, % at 20 µM. AID 504720, 2011. 0.32% of 350,000 active. FAM/BHQ RNA-DNA oligo cleavage fluorescence, 5 h. Endoribonuclease toxin MazF (Escherichia coli (strain K12)), P0AE70; in the data active = activation above about 50%
# Target sequence (P0AE70 whole entry, looked up): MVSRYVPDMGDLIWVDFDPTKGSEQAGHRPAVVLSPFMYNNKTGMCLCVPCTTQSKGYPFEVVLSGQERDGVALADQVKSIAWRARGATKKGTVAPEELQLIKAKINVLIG
# CCHFV vOTU inh: CCHFV vOTU protease inhibitors, primary screen, biochemical, Pep-AMC substrate, fluorescence; inhibition, % at 11.5 µM; Crimean-Congo hemorrhagic fever virus L polyprotein viral ovarian tumor (vOTU) protease …; 0.55% of 370,000 active; in the data active = inhibition above about 30%; also: 0% = vehicle wells with enzyme and 100% = no enzyme wells
# Mtb betalactam: beta-lactam sensitization of Mtb H37Rv, H37Rv; M. tuberculosis H37Rv growth with meropenem, percent inhibition; inhibition, % at 25 µM; 0.27% of 330,000 active; AID 434955, 2010; call rule not given here;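 also: growth measured after seven days incubation then overnight dye step; 0% = bacteria only wells and 100% = bacteria with antibiotic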
# RN4220 kill: growth inhibition of S. aureus RN4220, primary screen, OD600 | 0.33% of 330,000 active | inhibition, % (concentration not given with the values) | 16 h; in the data active = inhibition above about 85%;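 also: plate controls were untreated cells for no effect and reference antibiotic for full effect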
# ugtP null kill: growth inhibition of ugtP-null S. aureus, primary screen, RN4220 ugtP deletion, OD600; 16 h; growth inhibition, % (concentration not given with the values); 0.54% of 330,000 active; in the data active = growth inhibition above about 68%;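 also: plate controls were untreated wells for no effect and antibiotic for full effect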
# * hit, by the source's call; i = inactive; ? = inconclusive; / = not tested or not shown; + = active, no number.
SMILES,3CLpro inhibitor,MazEF act,CCHFV vOTU inh,Mtb betalactam,RN4220 kill,ugtP null kill
Cc1ccc2[nH]c(C)c(C=NNc3nc4ccccc4s3)c2c1,/,/,/,/,100*,99*
Cc1ccc(NC(=O)CC2SC(=NN=Cc3ccco3)NC2=O)cc1Cl (configuration not stated),/,/,/,/,10,-10
CCOC(=O)C1C2COc3ccc(Br)cc3C2N2C(=O)N(c3cccc(Cl)c3)C(=O)[C@@]12C (some centres not stated),/,/,/,/,-3,-37
Cc1nc2ccc(OC(=O)c3ccccc3)cc2s1,0,-7,-12,93,2,11
Cc1ccccc1COCC(CC(C)C)N1CCN(C(=O)c2cccc(C(F)(F)F)c2)CCC1=O (configuration not stated),/,/,/,/,8,5
COC(=O)c1c(NC(=S)NNS(=O)(=O)c2ccc(OC)cc2OC)sc2c1CCCCCC2,5,-1,-9,-8,-8,92*
Cc1cc(C)cc(NC(=O)c2ccc([N+](=O)[O-])o2)c1,-4,4,18,/,93*,94*
CC(C)C1Nc2c(O)cc(Cl)c([N+](=O)[O-])c2C2C=CCC21 (configuration not stated),7,0,18,/,87*,93*
Cc1ccc(C2C3CN(C(C)C)CC=C3C(C#N)=C(N)C2(C#N)C#N)cc1 (configuration not stated),/,156*,-34,-4,3,5
CC(=NNc1ccc(Cl)c(C(=O)O)c1)c1cccc2ccccc12,/,/,/,/,7,-2
COc1ccc(S(=O)(=O)N(C)CC2Oc3ccc(NC(=O)C4CC4)cc3C(=O)N(C(C)CO)CC2C)cc1 (configuration not stated),/,/,/,/,7,12
O=C(CC(=O)c1ccccc1O)c1ccc(F)cc1,4,-1,5,94,84,90*
Nc1c(C(=O)c2ccc(Br)s2)oc2ccccc12,-5,64*,-9,4,-1,0
Cc1nn(C)c(C(=O)NN=Cc2ccc(Br)cc2)c1Cl,/,/,/,/,8,-3
O=C(Nc1cc(Sc2ccccn2)cc([N+](=O)[O-])c1)c1cccc(F)c1,6,52*,1,7,-2,-27
Cc1ccc(C)c(-c2nnc(NC(=O)c3ccc([N+](=O)[O-])o3)o2)c1,/,-1,4,98,6,90*
c1ccc(-c2onc(-c3ccco3)c2-c2ccc3[nH]ccc3c2)cc1,-1,2,12,-12,-31,85*
Cc1ccc(S(=O)(=O)NN=Cc2cc(Br)c(C)o2)cc1,/,/,/,/,4,2
Cc1oc(N=Cc2ccc(O)cc2O)c(C#N)c1C,/,/,/,/,2,-5
CC1(C(=O)NCc2cccc(C(F)(F)F)c2)CCN1Cc1cc2ccccc2o1 (configuration not stated),/,/,25,/,/,/
CCOc1cc(C=NNC(=O)c2cccs2)cc([N+](=O)[O-])c1O,/,/,/,/,5,11
CC1CN(S(=O)(=O)c2cccc(-c3csc(-c4ccccc4)n3)c2)CC(C)O1 (configuration not stated),1,70*,10,0,-9,-12
Cc1ccc(S(=O)(=O)c2c(N)n(CCCO)c3nc4ccccc4nc23)cc1,5,-9,-145,-7,2,5
CCn1c(C=Cc2ccccc2)nc2ccccc2c1=O,/,/,/,/,11,-25
O=[N+]([O-])c1cccnc1N1CCC(c2cc(-c3cccc(C(F)(F)F)c3)n[nH]2)CC1,0,2,21,100,8,90*
SMILES,3CLpro inhibitor,MazEF act,CCHFV vOTU inh,Mtb betalactam,RN4220 kill,ugtP null kill
CCn1c(COc2cccc(C)c2)nnc1SCC(=O)Nc1cccc(C(=O)O)c1,-2,-1,7,-1,2,-2
CCCOc1cccc(C(=O)NC(=S)Nc2ccc(N3CCN(C)CC3)cc2)c1,1,10,2,30,9,95*
O=C(CCc1ccccc1)NN=Cc1cccc(O)c1,/,/,/,/,1,-7
O=[N+]([O-])c1ccc(NN=Cc2ccc3c(c2)OCO3)nc1,/,106*,-1,/,0,2
CSc1nnc(N2C(=O)C(O)=C(C(=O)c3ccco3)C2c2ccccc2F)s1 (configuration not stated),3,21,2,15,20,0
CCCCCCCC(=O)NN=Cc1ccco1,/,/,/,/,-8,-3
Oc1ccc(-c2cc(-c3ccc(O)cc3)nc(-c3ccccc3)n2)cc1,4,59*,20,100,97*,100*
CCOC(=O)[C@]12Cc3ccccc3C1N(Cc1ccccc1)C(=O)c1ccccc12 (some centres not stated),/,/,/,/,6,15
CN(C)CCCNC(=O)c1ccc(-c2nc(-c3ccc(Cl)cc3)cs2)cc1,-2,-14,-5,81,32,84*
CC(=O)Oc1cccc2c1C(=O)c1c(OC(C)=O)cc(C(=O)O)cc1C2=O,-9,257*,7,94,/,/
Nc1ccc2ccccc2c1N=Nc1ccccc1,/,-2,15,/,8,95*
CC(=O)n1cc(/C=N/NC(N)=S)c2ccccc21,-5,0,-8,97,/,/
O=C1c2cccc3c(N4CCOCC4)c([N+](=O)[O-])cc(c23)C(=O)N1c1cccc2ccccc12,1,-6,3,99,95*,97*
CCCNC(=O)C(=O)NN=Cc1ccc(OCc2ccccc2)cc1,/,/,/,/,5,-2
Cc1n[nH]c(=S)n(N=Cc2cccs2)c1=O,/,/,/,/,-2,-6
N#Cc1ccccc1CSc1nc2ccsc2c(=O)n1Cc1ccccn1,0,-12,-2,12,-1,14
CCN1C(=O)C2C(c3ccc(-c4ccc(F)cc4)c(OC)c3)N[C@@](C)(C(=O)OC)C2C1=O (some centres not stated),/,/,/,/,1,5
CC(=NNC(=O)c1ccc(O)cc1)c1cccc([N+](=O)[O-])c1,/,/,/,/,0,12
CN(C)c1ccc2c(c1)OC(N)=C(C#N)C2c1cccc(F)c1 (configuration not stated),-3,52*,/,16,-3,-6
COc1cccc2c(C)nc(Nc3nc(CSc4nnc(C)s4)cc(=O)[nH]3)nc12,-7,62*,-6,?,3,1
O=c1c2ccccc2nc(/C=C/c2ccc3c(c2)OCO3)n1-c1cccc(O)c1,-4,6,18,-4,96*,93*
CC12CN3CCN(CC(C3)C1=NNC(=O)Nc1ccccc1)C2,/,/,/,/,-2,-2
Cc1cc(/C=C2\C(=O)NC(=O)N(c3ccc(Br)cc3)C2=O)c(C)n1C,2,87*,1,38,3,3
CC=CC1=CC(=O)CC(c2ccc(F)cc2)C1 (configuration not stated),/,/,/,/,-1,0
O=C(NC(Cc1ccccc1)C(=O)O)C(=Cc1ccco1)NC(=O)c1ccco1 (configuration not stated),/,/,/,/,-2,-7
